# PLK1 inh – human PLK1 kinase inhibitors, primary screen, biochemical, TR-FRET; recombinant PLK1 kinase, TR-FRET peptide phosphorylation; inhibition, % at 10 µM; actives 0.53% (n = 97,000); AID 619, 2007;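 active = inhibition of 50% or more in the single-concentration screen; inactive = inhibition below 50%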;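 note: 0% = DMSO max control and 100% = H-89 dihydrochloride min control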
# sdo1 growth – growth rescue of sdo1-depleted yeast, primary screen, S. cerevisiae, bone marrow failure model; S. cerevisiae sdo1-depleted JHY4D growth rescue, OD600 30 h; stronger effect = higher value; pdr5 snq2 efflux-pump mutant strain; z-score at 10 µM; actives 0.21% (n = 140,000); AID 817, 2007;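 active = z-score above 3 at both the 24 hr and the 30 hr optical density reads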;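 note: z-score against mean and SD of all compound wells on the same plate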
# Plk1 PBD FP – Plk1 polo box domain binding inhibitors, primary screen, biochemical, fluorescence polarization; AID 693, 2007; actives 0.13% (n = 97,000); Serine/threonine-protein kinase PLK1 (Homo sapiens), P53350; inhibition, %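 (tested at about 20 µM)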; Plk1 PBD phosphopeptide binding; in the data active = inhibition above about 34%, passing the limit was not always enough
# PTK2B oligo ant – antagonists of Pyk2 self-association, primary screen, Q293 cells, FERM NanoBiT luminescence, HTS; actives 0.83% (n = 99,000); AID 1347419, 2020; stronger effect = lower value; z-score (the deposit names both 25 µM and 10 µM); Protein-tyrosine kinase 2-beta (Homo sapiens), Q14289;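 active = Z-score of -3 or lower, scaled per plate to the spread of control and sample wells; inactive = z-score above -3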;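 note: negative z-score means lost luminescence so less FERM oligomerization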
# Cav3 T inh – Cav3.2 calcium influx blockers – cell-based, Fluo-4 calcium fluorescence, FDSS, MLSMR library, primary screen | Voltage-dependent T-type calcium channel subunit alpha-1H (Homo sapiens), O95180 | Cav3.2-expressing cells; stronger effect = lower value | B-score at 10 µM | actives 4% (n = 100,000) | AID 449739, 2010;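 active = single-dose well whose peak fluorescence ratio is a statistical outlier from its plate by either plate-standardised score or position-corrected B-score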
# hDAT+cocaine – changed hDAT dopamine uptake under cocaine IC80, either direction, primary screen, cocaine antagonist project, cell-based, LLC-PK1 hDAT, [14C]-dopamine uptake, MLSMR; Sodium-dependent dopamine transporter (Homo sapiens), Q01959; LLC-PK1 hDAT cells, [14C]-dopamine uptake with cocaine IC80; actives deviate in either direction; B-score at 10 µM; actives 1.3% (n = 110,000);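 active = Z score or B-score, a plate-position-corrected score, falls beyond the plate's 99.7% confidence bounds, in either direction; inactive = both scores lie inside the 99.7% bounds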;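 note: scored against the spread of the other compound wells on the same plate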
# Starred values were filed as active, the others as inactive; i = inactive; . = no result shown. Most compounds without a hit are left out; they make up all but 4.7% or so of the library.
SMILES,PLK1 inh,sdo1 growth,Plk1 PBD FP,PTK2B oligo ant,Cav3 T inh,hDAT+cocaine
CC(C)NS(=O)(=O)c1ccc(OCC(=O)Nc2ccc(F)cc2F)cc1,-12.0,-0.53,-11.9,0.9,-1.76,-0.464
O=C(N/N=C/c1cccnc1)/C(=C\c1cccs1)NC(=O)c1ccccc1,.,0.77,.,.,.,.
CCn1c(SC(C)C(=O)OC)nnc1-c1c[nH]c2ccccc12 (stereo not given),64.5*,-0.28,5.8,.,0.976,0.313
Cc1ccc(-n2c(SCC(=O)Nc3ccc4c(c3)OCO4)nnc2-c2cccs2)cc1,-9.7,-1.32,-1.9,-1.84,-1.51,-0.402
O=C(Cn1c(=O)oc2cc(S(=O)(=O)N3CCOCC3)ccc21)N1CCc2ccccc2C1,-12.6,0.48,42.9,.,0.636,0.644
Cn1cccc1Cc1nnc(SCC(=O)Nc2cccc(Cl)c2)n1-c1ccc(F)cc1,.,-1.59,.,.,-10.2*,0.0756
COc1cccc(NC(=O)CSc2nnc(Cc3cccs3)n2-c2ccc(C)cc2)c1,12.6,-2.03,-5.7,-3.16*,-3.18,0.546
COC(=O)c1ccc(NC(=O)c2ccccc2N(C)S(C)(=O)=O)cc1,-8.0,-0.38,11.9,0.76,0.487,-2.75*
Cc1cc(C)c2cc(C(c3nnnn3C3CCCC3)N3CCOCC3)c(=O)[nH]c2c1 (stereo not given),.,0.32,.,1.7,1.94,-0.408
CCCN1CCCc2cc(CN(CCCN3CCOCC3)C(=O)Nc3ccc(OCC)cc3)ccc21,3.1,-0.01,10.8,-0.55,-2.14,2.73*
CCOc1ccccc1NC(=O)CSc1ncnc2c1oc1ccccc12,i,0.13,1.9,-1.83,-0.927,1.28
Cn1c(NC(=O)c2cc(-c3ccc4c(c3)OCO4)nc3ccccc23)cc(=O)n(C)c1=O,-3.1,-0.25,-24.5,-3.96*,.,.
CC(C)(C)c1csc(NC(=O)Cn2c(=O)oc3ccccc32)n1,-13.6,0.21,-4.2,-3.37*,-10.1*,0.466
Cc1noc(C(=O)N2CC3(C)CC2CC(C)(C)C3)c1Cl (stereo not given),69.8*,-0.17,12.0,.,0.284,0.708
Cc1nn(C)c(C)c1S(=O)(=O)N(CC(=O)N1CCc2ccccc21)c1ccc(C(C)C)cc1,-8.8,-1.15,5.4,.,0.417,0.131
Cc1ccccc1Nc1nnc(SCC(=O)NC2CCCc3ccccc32)s1 (stereo not given),.,-0.42,.,.,.,.
Cc1ccnn1CC(=O)N/N=C/c1cccs1,.,0.24,.,.,.,.
O=c1c(Oc2ccccc2)coc2cc(O)cc(O)c12,.,.,.,.,-0.877,-1.48
COc1ccc(N(C)C(=O)CCC(=O)Nc2ccc3nc(N4CCOCC4)cc(C)c3c2)c(OC)c1,-11.9,1.56,-0.6,-0.26,-2.28,3.2*
CC(C)(C)c1nc(N2CCN(C(=O)c3ccco3)CC2)c2nnn(Cc3ccccc3)c2n1,-8.6,0.34,-35.4,-1.22,-7.15*,0.532
COc1cccc(N2CCN(Cc3nc4ccccc4c(=O)[nH]3)CC2)c1,-11.1,-0.28,6.7,0.08,.,2.22*
CC(=C/c1ccco1)/C=N/NC(=O)CSc1nnc(SCc2ccc(C)cc2)s1,.,-0.84,.,.,.,.
COC(=O)CCCC1=CC2=C(c3ccccc3)C(=O)C(C)(OC(=O)C3CCCC3)C(=O)C2=CN1CCc1c[nH]c2ccccc12 (stereo not given),.,.,.,.,1.31,0.0304
C#CCn1c(S(=O)(=O)Cc2ccc(C)cc2)nc(-c2ccccc2)c1-c1ccccc1,-10.8,0.09,-16.3,-3.38*,-7.79*,-1.12
CCN1CCN(c2cc(C)c3cc(NC(=O)Cc4ccc(OC)c(OC)c4)ccc3n2)CC1,.,0.68,.,.,0.016,3.09*
NCCCCc1cn(CC(=O)N2CCNCC2)nn1,.,.,.,.,0.989,-0.178
CCOC(=O)c1ccccc1NC(=O)CSc1nnc(Cc2cccn2C)n1-c1ccc(F)cc1,-10.8,-0.11,7.0,0.65,-5.47*,1.2
O=C(CSc1nnc(-c2ccccc2F)n1CCc1ccccc1)Nc1ccc2[nH]c(=O)[nH]c2c1,.,1.37,.,.,.,.

# High-throughput results deposited in PubChem by several laboratories.
